From PubChem BioAssay (NCI)
Compounds without any hit were thinned out: in the full panel of roughly 79,000, 15% have a hit. The source made the active and inactive calls. No stated cut-off is given here; in the data, active means growth inhibition above about 70%; inactive means the rest.

Assays:
[1] = NCI Yeast Anticancer Drug Screen. Data for the rad52 strain (AID 147);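 further: 0% = growth of vehicle-treated control cultures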; details: S. cerevisiae rad52 mutant growth inhibition, stronger effect = higher value
How it was run: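 Compounds are applied to a genetically defined yeast strain lacking normal DNA damage repair, and inhibition of growth is expressed relative to cultures given vehicle only.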

[2] = NCI Yeast Anticancer Drug Screen. Data for the wt1 strain (AID 149);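 further: 0% = growth of vehicle-treated wt1 cultures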; details: S. cerevisiae wt1 strain (SPY 50644) growth inhibition, stronger effect = higher value
How it was run: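 Compounds are added to wt1 yeast cultures. Growth is then measured. Inhibition is expressed relative to vehicle-treated controls.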

[3] = NCI Yeast Anticancer Drug Screen. Data for the rad50EPP+ strain (AID 151);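 further: 0% = growth of vehicle-treated control cultures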; details: S. cerevisiae rad50 mutant strain, stronger effect = higher value
How it was run: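 Compounds were applied to the rad50EPP+ yeast strain, which bears a defined DNA repair alteration, and growth inhibition was determined relative to vehicle-treated cultures.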

[4] = NCI Yeast Anticancer Drug Screen. Data for the mgt1 strain (AID 153); details: S. cerevisiae mgt1 mutant growth inhibition, stronger effect = higher value
How it was run: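 Strain: mgt1 yeast, one of a set carrying defined DNA damage repair or cell cycle control alterations. Compound-treated growth compared with vehicle.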

[5] = NCI Yeast Anticancer Drug Screen. Data for the rad50 strain (AID 155);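 further: 0% = growth of vehicle-only cultures of the same strain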; details: S. cerevisiae rad50 strain growth inhibition, stronger effect = higher value
How it was run: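 Inhibition values express reduced yeast growth in compound-treated cultures relative to vehicle-treated controls.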

[6] = NCI Yeast Anticancer Drug Screen. Data for the mec2-1 strain (AID 157); details: S. cerevisiae mec2-1 strain, stronger effect = higher value
How it was run: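 Strain: mec2-1 (DNA repair/cell cycle alteration). Compound exposure, then growth measured; inhibition expressed relative to vehicle.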

[7] = NCI Yeast Anticancer Drug Screen. Data for the rad14 strain (AID 159);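 further: 0% = growth of vehicle-treated control cultures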; details: S. cerevisiae rad14 strain growth inhibition, stronger effect = higher value
How it was run: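 A mutant yeast strain defective in DNA damage repair is treated with compound; inhibition of its growth is scored against untreated, vehicle-exposed cultures.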

[8] = NCI Yeast Anticancer Drug Screen. Data for the sgs1 mgt1 strain (AID 161);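 further: 0% = growth of cultures given vehicle only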; details: S. cerevisiae sgs1 mgt1 strain, stronger effect = higher value
How it was run: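 Genetically altered yeast, compound exposure, growth inhibition relative to vehicle.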

[9] = NCI Yeast Anticancer Drug Screen. Data for the cln2 rad14 strain (AID 165);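 further: 0% = growth equal to vehicle treated cultures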; details: S. cerevisiae cln2 rad14 strain, stronger effect = higher value
How it was run: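 Compounds are applied to the cln2 rad14 yeast strain, and growth is then compared with that of vehicle-treated cultures to give inhibition.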

[10] = NCI Yeast Anticancer Drug Screen. Data for the bub3 strain (AID 167); details: S. cerevisiae bub3 mutant strain, stronger effect = higher value
How it was run: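 Steps: expose the mutant yeast strain to compound; grow alongside vehicle-treated cultures; measure growth; express inhibition against the vehicle cultures.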

[11] = NCI Yeast Anticancer Drug Screen. Data for the wt2 strain (AID 169);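 further: 0% = growth of vehicle-treated yeast cultures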; details: S. cerevisiae wt2 strain growth inhibition, stronger effect = higher value
How it was run: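 This strain belongs to a panel of yeast strains with defined genetic alterations in DNA damage repair or cell cycle control. Compounds are applied, and growth inhibition is measured against vehicle-treated cultures.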

[12] = NCI Yeast Anticancer Drug Screen. Data for the mlh1 strain (AID 171);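 further: 0% = growth of vehicle-treated control cultures of the same strain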; details: S. cerevisiae mlh1 strain growth inhibition, stronger effect = higher value
How it was run: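 Growth of the mutant yeast strain after compound exposure, expressed as inhibition relative to vehicle-only controls.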

[13] = NCI Yeast Anticancer Drug Screen. Data for the sgs1 strain (AID 173);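 further: 0% = growth of vehicle-only control cultures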; details: S. cerevisiae sgs1 mutant, stronger effect = higher value
How it was run: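 Growth of a yeast strain bearing a defined genetic alteration is measured after compound treatment. Inhibition is expressed relative to vehicle-only controls.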

[14] = NCI Yeast Anticancer Drug Screen. Data for the mlh1 rad18 strain (AID 175); details: S. cerevisiae mlh1 rad18 strain growth inhibition, stronger effect = higher value
How it was run: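 Read-out is yeast growth inhibition, calculated against vehicle-only controls. The compound was applied to a strain engineered with DNA damage repair alterations.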

[15] = NCI Yeast Anticancer Drug Screen. Data for the rad18 strain (AID 177); details: S. cerevisiae rad18 mutant growth inhibition, stronger effect = higher value
How it was run: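 Growth of the mutant yeast strain after compound exposure, normalised to vehicle-only cultures.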

[16] = NCI Yeast Anticancer Drug Screen. Data for the CLN2oe strain (AID 163);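 further: 0% = growth of vehicle-only control cultures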; details: S. cerevisiae CLN2oe strain, stronger effect = higher value
How it was run: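 Growth of a genetically modified yeast strain is measured after compound exposure and compared with cultures given vehicle alone.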

[17] = at 5.0 µM (retest, dose inferred, filed as 0.5)
[18] = at 50.0 µM (retest, dose inferred, filed as 5.0)

Measured: growth inhibition

OC1(c2ccccc2)C2CC=CC2C1(c1ccccc1)c1ccccc1 (stereo unspecified)
inactive: [1]; at 1.2 µM 0% | [1]; at 3.7 µM -1% | [1]; at 11.0 µM 4% | [1]; at 33.0 µM 34% | [1]; at 100.0 µM 63% | [2]; at 1.2 µM -4% | [2]; at 3.7 µM -7% | [2]; at 11.0 µM -8% | [2]; at 33.0 µM -7% | [2]; at 100.0 µM 21% | [3]; at 1.2 µM -7% | [3]; at 3.7 µM -1% | [3]; at 11.0 µM 2% | [3]; at 33.0 µM -5% | [3]; at 100.0 µM -5% | [4]; at 1.2 µM -4% | [4]; at 3.7 µM -2% | [4]; at 11.0 µM -5% | [4]; at 33.0 µM -4% | [4]; at 100.0 µM 16% | [5]; at 1.2 µM -2% | [5]; at 3.7 µM 6% | [5]; [17] 12% | [5]; at 11.0 µM 12% | [5]; at 33.0 µM 43% | [5]; [18] 53% | [5]; at 50.0 µM 12.1% | [5]; at 100.0 µM 62% | [6]; at 1.2 µM -3% | [6]; at 3.7 µM -2% | [6]; [17] -6% | [6]; at 11.0 µM -6% | [6]; at 33.0 µM 18% | [6]; [18] -10% | [6]; at 50.0 µM -14.2% | [6]; at 100.0 µM 49% | [7]; at 1.2 µM -3% | [7]; at 3.7 µM 4% | [7]; at 11.0 µM 6% | [7]; at 33.0 µM 0% | [7]; at 100.0 µM 19% | [8]; [17] 16% | [8]; at 50.0 µM 11.1% | [9]; [17] 15% | [9]; [18] 19% | [9]; at 50.0 µM -3.15% | [10]; at 1.2 µM 0% | [10]; at 3.7 µM 2% | [10]; [17] -3% | [10]; at 11.0 µM -9% | [10]; at 33.0 µM 2% | [10]; [18] 52% | [10]; at 50.0 µM 10.9% | [10]; at 100.0 µM 27% | [11]; at 1.2 µM -8% | [11]; at 3.7 µM -11% | [11]; at 11.0 µM -8% | [11]; at 33.0 µM 7% | [11]; at 100.0 µM 54% | [12]; at 1.2 µM -3% | [12]; at 3.7 µM 1% | [12]; at 11.0 µM 7% | [12]; at 33.0 µM 13% | [12]; at 100.0 µM 45% | [13]; at 1.2 µM -15% | [13]; at 3.7 µM -2% | [13]; at 11.0 µM -2% | [13]; at 33.0 µM 54% | [14]; [17] 19% | [14]; at 50.0 µM 0.45% | [15]; at 1.2 µM -8% | [15]; at 3.7 µM -4% | [15]; at 11.0 µM -4% | [15]; at 33.0 µM 1% | [15]; at 100.0 µM 41%
active: [8]; [18] 70% | [13]; at 100.0 µM 77% | [14]; [18] 76%

CC1=CC(C)(C)SC(SSSC2=NC(C)=CC(C)(C)S2)=N1
active: [1]; at 100.0 µM 78% | [4]; at 100.0 µM 89% | [7]; at 100.0 µM 90% | [12]; at 100.0 µM 88% | [13]; at 100.0 µM 89% | [15]; at 100.0 µM 88%
inactive: [1]; at 1.2 µM -3% | [1]; at 3.7 µM -3% | [1]; at 11.0 µM 0% | [1]; at 33.0 µM 7% | [2]; at 1.2 µM -3% | [2]; at 3.7 µM -2% | [2]; at 11.0 µM 0% | [2]; at 33.0 µM 7% | [2]; at 100.0 µM 39% | [3]; at 1.2 µM -1% | [3]; at 3.7 µM -1% | [3]; at 11.0 µM 0% | [3]; at 33.0 µM 2% | [3]; at 100.0 µM 31% | [4]; at 1.2 µM -8% | [4]; at 3.7 µM 1% | [4]; at 11.0 µM 3% | [4]; at 33.0 µM 7% | [5]; at 1.2 µM -17% | [5]; at 3.7 µM -4% | [5]; [17] -6% | [5]; at 11.0 µM -4% | [5]; at 33.0 µM 1% | [5]; [18] 48% | [5]; at 50.0 µM 15.6% | [5]; at 100.0 µM 65% | [6]; at 1.2 µM -2% | [6]; at 3.7 µM -4% | [6]; [17] 0% | [6]; at 11.0 µM 0% | [6]; at 33.0 µM 8% | [6]; [18] 15% | [6]; at 50.0 µM 10.7% | [6]; at 100.0 µM 42% | [7]; at 1.2 µM -6% | [7]; at 3.7 µM -5% | [7]; at 11.0 µM -3% | [7]; at 33.0 µM 8% | [8]; [17] -10% | [8]; [18] 61% | [8]; at 50.0 µM 39.2% | [16]; at 1.2 µM -10% | [16]; at 3.7 µM -17% | [16]; at 11.0 µM -14% | [16]; at 33.0 µM -13% | [16]; at 100.0 µM 13% | [9]; [17] -9% | [9]; [18] 6% | [9]; at 50.0 µM 2.9% | [10]; at 1.2 µM -2% | [10]; at 3.7 µM -2% | [10]; [17] -1% | [10]; at 11.0 µM 1% | [10]; at 33.0 µM 1% | [10]; [18] 24% | [10]; at 50.0 µM -3.25% | [10]; at 100.0 µM 56% | [12]; at 1.2 µM -5% | [12]; at 3.7 µM -4% | [12]; at 11.0 µM 0% | [12]; at 33.0 µM 11% | [13]; at 1.2 µM -4% | [13]; at 3.7 µM -2% | [13]; at 11.0 µM 0% | [13]; at 33.0 µM 14% | [14]; [17] -4% | [14]; [18] 42% | [14]; at 50.0 µM 29.8% | [15]; at 1.2 µM -4% | [15]; at 3.7 µM 0% | [15]; at 11.0 µM 7% | [15]; at 33.0 µM 23%

CCCCS(=O)(=O)Nc1ccc(Nc2c3ccccc3nc3ccccc23)c(OC)c1
active: [1]; at 3.7 µM 80% | [1]; at 11.0 µM 90% | [1]; at 33.0 µM 93% | [1]; at 100.0 µM 96% | [2]; at 100.0 µM 96% | [3]; at 100.0 µM 81% | [4]; at 100.0 µM 96% | [5]; at 3.7 µM 78% | [5]; [17] 86% | [5]; at 11.0 µM 89% | [5]; at 33.0 µM 94% | [5]; [18] 98% | [5]; at 100.0 µM 96% | [6]; at 33.0 µM 91% | [6]; [18] 98% | [6]; at 100.0 µM 98% | [7]; at 33.0 µM 79% | [7]; at 100.0 µM 96% | [8]; [18] 99% | [8]; at 50.0 µM 84% | [16]; at 33.0 µM 72% | [16]; at 100.0 µM 91% | [9]; [18] 95% | [9]; at 50.0 µM 77% | [10]; [18] 96% | [10]; at 50.0 µM 76.9% | [10]; at 100.0 µM 96%
inactive: [1]; at 1.2 µM 54% | [2]; at 1.2 µM -38% | [2]; at 3.7 µM -34% | [2]; at 11.0 µM -36% | [2]; at 33.0 µM 44% | [3]; at 1.2 µM -20% | [3]; at 3.7 µM -11% | [3]; at 11.0 µM 10% | [3]; at 33.0 µM 53% | [4]; at 1.2 µM -49% | [4]; at 3.7 µM -46% | [4]; at 11.0 µM -33% | [4]; at 33.0 µM 64% | [5]; at 1.2 µM 39% | [5]; at 50.0 µM 45% | [6]; at 1.2 µM -29% | [6]; at 3.7 µM -9% | [6]; [17] 15% | [6]; at 11.0 µM 37% | [6]; at 50.0 µM 47.5% | [7]; at 1.2 µM -31% | [7]; at 3.7 µM -25% | [7]; at 11.0 µM -9% | [8]; [17] 44% | [16]; at 1.2 µM 10% | [16]; at 3.7 µM 3% | [16]; at 11.0 µM 6% | [9]; [17] 25% | [10]; at 1.2 µM -53% | [10]; at 3.7 µM -63% | [10]; [17] 43% | [10]; at 11.0 µM -35% | [10]; at 33.0 µM 60%
